Giardia FBPA inh – inhibitors of Giardia lamblia fructose-1,6-bisphosphate aldolase; purified Giardia FBPA; A8B2U2; 290,000 tested, 0.71% active; Potency, µM (highest dose often 59.6 µM), for inactives: top-dose activity, negative = inhibition, hits mostly inhibitors; note: potency is the fitted concentration of half-maximal effect; % is set by controls: 0 for no effect and ±100 for the full control effect; nearly all actives have a fitted effect of over 55% in size
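Giardia FBPA (40 nM reagent) was preincubated 10 min at RT with compound (up to 57.5 uM final), then substrate plus GAPDH/TPI/NAD/arsenate coupling system with diaphorase/resazurin was added; resorufin fluorescence (525/598 nm) was read after 20 min.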
Cycloheximide cs – affects cycloheximide protein synthesis inhibition readout, counter-screen. 300,000 tested, 12% active. max response, %. cell reporter, cycloheximide protein synthesis inhibition counterscreen. AID 2314; in the data active = max response mostly above about 13%, no sharp cut-off; inactive = mostly below about 14%; note: read at 38.3 µM for the half of the compounds with a filed dose; 0% is about no effect
RE007 growth inh – less growth of the S. pombe RE007 Vpr strain | Potency, µM (titrated, usually from 92.2 µM), inactives show top-dose activity change, negative = less growth, hits mostly inhibitors | 360,000 tested, 0.21% active | S. pombe RE007 Vpr strain, BacTiter-Glo ATP luminescence, 24 h; active = well fitted falling curve with a large enough effect; inconclusive = small, poorly fitted or top-dose-only effect; inactive = no such curve, though single readings can be large or run the other way; note: potency is the fitted concentration of half-maximal effect; % is set by controls: 0 for no effect and ±100 for the full control effect; nearly all actives have a fitted effect of over 50% in size
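Fission yeast RE007 carrying one integrated HIV-1 vpr copy, seeded at OD 0.01 in PMG+AL medium with 23 nL pinned compound. Grown 24 h at 30 degrees; viability read by BacTiter-Glo luminescence after 5 min.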
Shiga inhibitor – Shiga toxin inhibition; inhibition, % at 38.7 µM; AID 2315; 290,000 tested, 9.2% active; Vero cells, Shiga toxin protein synthesis inhibition reporter; in the data active = inhibition mostly above about 28%, no sharp cut-off; inactive = mostly below about 43%; note: 0% is about no effect
LmPK inh – blocks Leishmania mexicana pyruvate kinase activity; Q27686; purified LmPK, Kinase-Glo ATP luminescence, 1 h; Potency, µM (titrated, usually from 57.5 µM), for the others: top-dose activity change, negative = inhibition, most hits filed as inhibitors; 290,000 tested, 0.37% active; note: potency is the fitted concentration of half-maximal effect; % is set by controls: 0 for no effect and ±100 for the full control effect
Target sequence (Q27686 whole entry, looked up): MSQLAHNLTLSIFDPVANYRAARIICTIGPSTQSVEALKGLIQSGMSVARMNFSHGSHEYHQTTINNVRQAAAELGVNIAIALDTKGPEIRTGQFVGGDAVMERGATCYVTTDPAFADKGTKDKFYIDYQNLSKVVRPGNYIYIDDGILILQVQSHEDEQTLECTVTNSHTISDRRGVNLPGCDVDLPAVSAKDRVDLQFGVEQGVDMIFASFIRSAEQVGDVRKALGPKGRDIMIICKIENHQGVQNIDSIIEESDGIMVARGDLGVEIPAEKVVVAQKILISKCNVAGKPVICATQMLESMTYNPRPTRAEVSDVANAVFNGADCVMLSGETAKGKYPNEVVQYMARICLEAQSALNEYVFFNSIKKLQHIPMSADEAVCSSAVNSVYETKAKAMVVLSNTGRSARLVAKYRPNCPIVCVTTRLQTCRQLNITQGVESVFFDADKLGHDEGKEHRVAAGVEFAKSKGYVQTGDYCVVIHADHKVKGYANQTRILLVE
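ATP generated from ADP (0.1 mM) and PEP (0.5 mM) by 0.1 nM LmPK over 1 h at room temperature (pH 7.2 imidazole buffer) was detected by coupled luciferase luminescence. Values were normalized to uninhibited and no-enzyme wells.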
Tb PYK inh – blocks Trypanosoma brucei pyruvate kinase; Q57TT1; TbPYK enzyme, Kinase-Glo Plus ATP luminescence, 45 min; Potency, µM (series often up to 76.8 µM), for inactives: top-dose activity, negative = inhibition, most hits filed as inhibitors; 410,000 tested, 0.12% active; note: potency is the fitted concentration of half-maximal effect; % is set by controls: 0 for no effect and ±100 for the full control effect; nearly all actives have a fitted effect of over 50% in size
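Readout: single end-point luminescence (Kinase-Glo Plus, 10 min). Reaction conditions were TbPYK/substrate plus 130 uM ADP, 45 min at RT, pH 7.2 TEA buffer. No-enzyme wells served as controls, and data were normalized before concentration-response fitting.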
* hit, by the source's call; [ ] = another dose, or the depositor's remark. This is one part of a sample in which hits are shown more often than they occur. Unless noted, calls come from the whole dose curve; as a rule, active = well fitted curve in the direction sought with a large enough effect; inconclusive = small, poorly fitted or top-dose-only effect, or another doubt; inactive = no such curve, though single readings can be large; an effect the other way counts as inactive or inconclusive.

`Cc1ccc(N2C(=O)CSC2c2ccccn2)cc1Cl` (configuration not stated) gave Giardia FBPA inh -4%, Cycloheximide cs 25*, RE007 growth inh -8%, Shiga inhibitor 11, LmPK inh -12% and Tb PYK inh 6%.
For O=C1NC(=O)C(=CN2CCc3ccccc32)C(=O)N1 the results were Giardia FBPA inh inconclusive, Cycloheximide cs 0, RE007 growth inh 11%, Shiga inhibitor 15, LmPK inh -7% and Tb PYK inh 0%.
For CC12COC3(C(=O)NCCc4ccccc4)CC1CCC32C (configuration not stated) the results were Giardia FBPA inh 3%, Cycloheximide cs 50*, RE007 growth inh 11%, Shiga inhibitor 56*, LmPK inh 0% and Tb PYK inh -6%.
Screening COc1ccc(C(=O)Nc2ccc(NC(=O)c3ccco3)c(Cl)c2)cc1OC returned Giardia FBPA inh 3%, Cycloheximide cs -4, RE007 growth inh -3%, Shiga inhibitor 19, LmPK inh 1% and Tb PYK inh -3%.
O=C(Nc1cccc([N+](=O)[O-])c1)Nc1ccc2c(c1)CCC2 was read as Giardia FBPA inh -1%, Cycloheximide cs 12*, RE007 growth inh 12%, Shiga inhibitor 30, LmPK inh 8% and Tb PYK inh 2%.
CCOC(=O)C1CCN(C(=O)c2nn(-c3ccc(OC)c(Cl)c3)c(=O)c3c2c2ccccc2n3C)CC1 was read as Tb PYK inh 4%.
`CCn1c(C)nc2cc(OC)ccc21` gave Giardia FBPA inh 0%, Cycloheximide cs 1, RE007 growth inh -9%, Shiga inhibitor -9, LmPK inh 0% and Tb PYK inh 0%.
For Cc1[nH]c(=O)c(C#N)cc1-c1csc(-c2ccccc2)n1 the results were Giardia FBPA inh 18%, Cycloheximide cs -3, RE007 growth inh -13%, Shiga inhibitor -8, LmPK inh -6% and Tb PYK inh -15%.
Screening O=S(=O)(Nc1ccc(-c2cn3c(n2)SCC3)cc1)c1cc(F)ccc1F returned RE007 growth inh 1% and Tb PYK inh -1%.
Cc1ccc2nc(-c3ccc(SCC(=O)Nc4nc(C)cs4)nc3)[nH]c2c1 was read as Giardia FBPA inh 0%, Cycloheximide cs 32*, RE007 growth inh -7%, Shiga inhibitor 51, LmPK inh -7% and Tb PYK inh -1%.
COc1ccc(C(=O)O/N=C(\C)c2nccs2)cc1 was read as Giardia FBPA inh 1%, Cycloheximide cs 26*, RE007 growth inh -16%, Shiga inhibitor 30, LmPK inh 7.9µM* and Tb PYK inh inconclusive.
Screening CCNc1ncc2ncc(=O)n(CCOC)c2n1 returned Giardia FBPA inh -3%.
Screening CCOC(=O)CCCSc1nc(-c2ccc3c(c2)OCO3)cc(C(F)(F)F)c1C#N returned Giardia FBPA inh -2%, Cycloheximide cs -2, RE007 growth inh -7%, Shiga inhibitor -10, LmPK inh 1% and Tb PYK inh 4%.
c1ccc(CNc2nc3c(-c4ccccc4)nnn3c3ccccc23)cc1 was read as Tb PYK inh -1%.
O=C(Nc1ccc(F)cc1)Nc1ccc2c(c1)CCC2 was read as Cycloheximide cs 49*, RE007 growth inh 3%, Shiga inhibitor 68*, LmPK inh 1% and Tb PYK inh -1%.
COC(=O)c1ccc(NC(=O)C2C3C=CC(O3)C2C(=O)O)cc1 (configuration not stated) was read as Giardia FBPA inh 8%, Cycloheximide cs 20*, RE007 growth inh inconclusive, Shiga inhibitor 30*, LmPK inh -1% and Tb PYK inh -3%.
For c1ccc(C2Nc3ccccc3-c3nc4ccccc4n32)cc1 (configuration not stated) the results were Giardia FBPA inh -10%, Cycloheximide cs 31*, RE007 growth inh -13%, Shiga inhibitor 57, LmPK inh 12% and Tb PYK inh -1%.
`COc1ccc(/C=C/C(=O)NC2CC3CCC2C3)cc1` (configuration not stated) gave Giardia FBPA inh 3%, Cycloheximide cs 27*, RE007 growth inh -26%, LmPK inh 6% and Tb PYK inh -3%.
`CCN(CC)S(=O)(=O)c1ccc2c(c1)nc(CN(C)C(=O)Nc1ccc(C)c(Cl)c1)n2C` gave Tb PYK inh -1%.
Screening COCCSc1nnc(NC(=O)c2ccco2)s1 returned Giardia FBPA inh -23%, Cycloheximide cs 20*, RE007 growth inh -10%, Shiga inhibitor 36, LmPK inh -6% and Tb PYK inh -7%.
`CCOc1ccc2c(c1)c(=O)c(C(=O)c1ccc(CC)cc1)cn2CC(=O)Nc1ccccc1C` gave Tb PYK inh -1%.
Screening Cc1ccc(C(=O)NC(=S)N2CCN(C(=O)OC(C)(C)C)CC2)cc1Br returned Giardia FBPA inh 5%, Cycloheximide cs -2, RE007 growth inh 0%, Shiga inhibitor -7, LmPK inh 2% and Tb PYK inh 2%.
O=C(NC1=C(NC2CCS(=O)(=O)C2)C(=O)c2ccccc2C1=O)c1ccccc1 (configuration not stated) was read as Giardia FBPA inh 1.3µM*, Cycloheximide cs 21, RE007 growth inh -22%, Shiga inhibitor 39, LmPK inh 0% and Tb PYK inh -22%.
Screening c1cncc(CSc2ccc(-c3ccc4c(c3)OCO4)nn2)c1 returned Giardia FBPA inh -12%, Cycloheximide cs 57*, RE007 growth inh 6%, Shiga inhibitor 99*, LmPK inh 7%[11.5 µM] and Tb PYK inh -4%.
Screening O=C(OCC(=O)N1CCc2ccccc2C1)c1cc(=O)[nH]c2ccccc12 returned Giardia FBPA inh 0%, Cycloheximide cs 33*, RE007 growth inh -4%, Shiga inhibitor 59*, LmPK inh 3% and Tb PYK inh 2%.
Screening CCC1(C)Cc2c(sc3nc(NC)n(C)c(=O)c23)CO1 (configuration not stated) returned Giardia FBPA inh 5%, Cycloheximide cs 67*, RE007 growth inh 1%, Shiga inhibitor 27, LmPK inh -2% and Tb PYK inh -29%.
For COc1ccc(NC(=O)NC(C)c2ccccc2)cc1 (configuration not stated) the results were Cycloheximide cs -2, RE007 growth inh 4%, Shiga inhibitor -9, LmPK inh -6% and Tb PYK inh 2%.
`CCOC(=O)Cc1csc(NC(=O)c2cnc3sc(C)cn3c2=O)n1` gave Cycloheximide cs 43*, RE007 growth inh 20%, Shiga inhibitor 88*, LmPK inh 0% and Tb PYK inh -2%.
For O=C(N/N=C/c1cc(Br)cc(Cl)c1O)c1ccc2c(c1)OCO2 the results were RE007 growth inh -27% and Tb PYK inh -4%.
Screening C[N+]1(C)CC(O)[C@H](C(=O)[O-])C1 (some centres not stated) returned Giardia FBPA inh -21%.

From PubChem BioAssay
